Measured values: article PMC7862700, “An all-to-all approach to the identification of sequence-specific readers for epigenetic DNA modifications on cytosine”

Columns and labels:
Assay in all cases: DAPPL (digital affinity profiling via proximity ligation, sequencing); 10 mM Tris-HCl pH 7.5, 50 mM NaCl, 1 mM DTT, 4% glycerol, room temperature, 30 min; GST-TFs on glutathione beads, 16-mer random dsDNA library, 0.1% formaldehyde crosslink after washing; high values mean tight binding
[1] = molecular target: T1, FEV (Homo sapiens, UniProt Q99581 1-238); conditions: protein: recombinant; tags: N-terminal GST; dsDNA, one strand shown
T1 sequence: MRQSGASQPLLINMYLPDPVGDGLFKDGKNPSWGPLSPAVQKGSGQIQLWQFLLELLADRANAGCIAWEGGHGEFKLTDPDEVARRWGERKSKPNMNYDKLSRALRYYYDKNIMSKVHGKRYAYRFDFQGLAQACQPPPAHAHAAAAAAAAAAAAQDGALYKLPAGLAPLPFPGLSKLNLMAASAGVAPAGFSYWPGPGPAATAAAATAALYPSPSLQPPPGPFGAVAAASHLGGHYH
Summary of the method: (§1)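 The binding signal reported is, for every hexamer, its read frequency for a factor over its read frequency for the tag-only sample. Reads came from pools of yeast-expressed, GST-fused human transcription factors on glutathione beads, barcoded with DNA and mixed with that sample, which were incubated with 200 nmole of a random double-stranded 16-mer DNA library in Tris/NaCl/DTT/glycerol buffer at room temperature for 30 min. After washing, the pools were crosslinked with 0.1% formaldehyde, proximity-ligated with BsaI/T4 ligase for 1 h at 37 °C, PCR-amplified and sequenced on an Illumina NextSeq500.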

[2] = molecular target: ETV5 (Homo sapiens, UniProt P41161 1-510); conditions: protein: recombinant; tags: N-terminal GST; dsDNA, one strand shown
Summary of the method: as §1

[3] = molecular target: HSF1 (Homo sapiens, UniProt Q00613 1-529); conditions: protein: recombinant; tags: N-terminal GST; chain copies: 3; dsDNA, one strand shown
Summary of the method: as §1

[4] = molecular target: T2, SPIC (Homo sapiens, UniProt Q8N5J4 1-248); conditions: protein: recombinant; tags: N-terminal GST; dsDNA, one strand shown
T2 sequence: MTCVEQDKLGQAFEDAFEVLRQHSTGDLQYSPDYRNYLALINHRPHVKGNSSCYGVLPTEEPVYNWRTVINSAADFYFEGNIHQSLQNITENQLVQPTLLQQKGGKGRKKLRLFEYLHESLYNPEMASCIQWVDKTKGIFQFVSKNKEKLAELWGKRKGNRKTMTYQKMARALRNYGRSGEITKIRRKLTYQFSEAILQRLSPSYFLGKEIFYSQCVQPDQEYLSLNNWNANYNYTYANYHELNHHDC
Summary of the method: as §1

[5] = molecular target: ELF4 (Homo sapiens, UniProt Q99607 1-663); conditions: protein: recombinant; tags: N-terminal GST; dsDNA, one strand shown
Summary of the method: as §1

[6] = molecular target: T3, ELK4 (Homo sapiens, UniProt P28324-2 1-405); conditions: protein: recombinant; tags: N-terminal GST; dsDNA, one strand shown
T3 sequence: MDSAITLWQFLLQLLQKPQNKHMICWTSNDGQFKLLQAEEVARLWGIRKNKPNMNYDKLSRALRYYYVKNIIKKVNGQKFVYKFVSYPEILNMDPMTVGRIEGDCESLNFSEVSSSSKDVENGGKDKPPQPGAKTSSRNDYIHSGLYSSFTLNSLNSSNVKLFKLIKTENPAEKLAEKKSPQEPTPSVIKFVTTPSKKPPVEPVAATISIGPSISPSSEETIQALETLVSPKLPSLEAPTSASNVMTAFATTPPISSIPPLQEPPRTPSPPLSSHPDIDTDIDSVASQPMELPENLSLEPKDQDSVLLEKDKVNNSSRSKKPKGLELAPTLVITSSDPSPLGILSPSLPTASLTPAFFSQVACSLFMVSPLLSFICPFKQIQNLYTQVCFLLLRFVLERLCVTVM
Summary of the method: as §1

[7] = molecular target: T4, ETV2 (Homo sapiens, UniProt O00321 1-342); conditions: protein: recombinant; tags: N-terminal GST; dsDNA, one strand shown
T4 sequence: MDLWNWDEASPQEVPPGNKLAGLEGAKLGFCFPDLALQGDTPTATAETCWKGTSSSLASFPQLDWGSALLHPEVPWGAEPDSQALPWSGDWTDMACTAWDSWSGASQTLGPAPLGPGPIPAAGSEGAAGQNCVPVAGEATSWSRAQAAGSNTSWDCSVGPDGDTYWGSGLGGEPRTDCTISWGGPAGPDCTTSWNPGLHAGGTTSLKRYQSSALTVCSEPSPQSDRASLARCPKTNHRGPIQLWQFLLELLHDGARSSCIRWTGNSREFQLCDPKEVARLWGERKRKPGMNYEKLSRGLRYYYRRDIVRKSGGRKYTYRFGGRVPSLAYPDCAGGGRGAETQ
Summary of the method: as §1

[8] = molecular target: T5, ELF3 (Homo sapiens, UniProt P78545 1-371); conditions: protein: recombinant; tags: N-terminal GST; dsDNA, one strand shown
T5 sequence: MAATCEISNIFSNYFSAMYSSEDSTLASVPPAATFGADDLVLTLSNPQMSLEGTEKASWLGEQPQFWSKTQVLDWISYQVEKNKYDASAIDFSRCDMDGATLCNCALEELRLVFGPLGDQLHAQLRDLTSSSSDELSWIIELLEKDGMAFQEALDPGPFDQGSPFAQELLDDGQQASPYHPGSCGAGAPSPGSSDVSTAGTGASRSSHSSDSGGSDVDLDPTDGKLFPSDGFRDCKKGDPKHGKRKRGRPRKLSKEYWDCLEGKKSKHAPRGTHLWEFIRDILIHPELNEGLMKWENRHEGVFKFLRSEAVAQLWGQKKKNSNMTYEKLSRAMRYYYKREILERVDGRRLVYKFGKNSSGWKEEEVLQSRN
Summary of the method: as §1

[9] = molecular target: ETV1 (Homo sapiens, UniProt P50549 1-477); conditions: protein: recombinant; tags: N-terminal GST; dsDNA, one strand shown
Summary of the method: as §1

[10] = molecular target: T6, ERF (Homo sapiens, UniProt P50548 1-548); conditions: protein: recombinant; tags: N-terminal GST; dsDNA, one strand shown
T6 sequence: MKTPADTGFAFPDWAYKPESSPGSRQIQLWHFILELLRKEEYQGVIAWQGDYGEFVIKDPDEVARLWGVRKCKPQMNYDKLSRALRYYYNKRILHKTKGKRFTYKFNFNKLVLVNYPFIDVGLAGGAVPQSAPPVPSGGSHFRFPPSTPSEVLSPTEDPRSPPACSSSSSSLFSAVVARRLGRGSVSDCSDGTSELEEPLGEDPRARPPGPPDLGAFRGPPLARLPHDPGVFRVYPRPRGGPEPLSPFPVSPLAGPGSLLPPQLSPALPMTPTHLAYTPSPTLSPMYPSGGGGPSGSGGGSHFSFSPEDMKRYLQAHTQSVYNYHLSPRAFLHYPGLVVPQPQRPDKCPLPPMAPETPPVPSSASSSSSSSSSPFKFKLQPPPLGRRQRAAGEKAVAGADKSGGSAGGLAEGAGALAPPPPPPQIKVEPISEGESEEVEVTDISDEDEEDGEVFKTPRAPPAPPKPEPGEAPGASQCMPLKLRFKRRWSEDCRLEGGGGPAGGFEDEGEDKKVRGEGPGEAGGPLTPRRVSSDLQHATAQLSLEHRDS
Summary of the method: as §1

[11] = molecular target: T7, ETV3L (Homo sapiens, UniProt Q6ZN32 1-361); conditions: protein: recombinant; tags: N-terminal GST; dsDNA, one strand shown
T7 sequence: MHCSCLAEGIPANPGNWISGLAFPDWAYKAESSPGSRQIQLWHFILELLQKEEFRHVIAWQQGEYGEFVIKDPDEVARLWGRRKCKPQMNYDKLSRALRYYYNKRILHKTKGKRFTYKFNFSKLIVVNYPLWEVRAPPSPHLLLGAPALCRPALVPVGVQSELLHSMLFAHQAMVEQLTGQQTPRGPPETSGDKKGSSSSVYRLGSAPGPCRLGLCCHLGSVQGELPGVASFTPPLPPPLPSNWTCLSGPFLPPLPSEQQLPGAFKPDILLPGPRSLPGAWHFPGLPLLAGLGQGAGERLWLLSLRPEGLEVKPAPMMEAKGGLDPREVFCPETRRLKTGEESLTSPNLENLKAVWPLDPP
Summary of the method: as §1

[12] = molecular target: T8, ETS2 (Homo sapiens, UniProt P15036 1-469); conditions: protein: recombinant; tags: N-terminal GST; dsDNA, one strand shown
T8 sequence: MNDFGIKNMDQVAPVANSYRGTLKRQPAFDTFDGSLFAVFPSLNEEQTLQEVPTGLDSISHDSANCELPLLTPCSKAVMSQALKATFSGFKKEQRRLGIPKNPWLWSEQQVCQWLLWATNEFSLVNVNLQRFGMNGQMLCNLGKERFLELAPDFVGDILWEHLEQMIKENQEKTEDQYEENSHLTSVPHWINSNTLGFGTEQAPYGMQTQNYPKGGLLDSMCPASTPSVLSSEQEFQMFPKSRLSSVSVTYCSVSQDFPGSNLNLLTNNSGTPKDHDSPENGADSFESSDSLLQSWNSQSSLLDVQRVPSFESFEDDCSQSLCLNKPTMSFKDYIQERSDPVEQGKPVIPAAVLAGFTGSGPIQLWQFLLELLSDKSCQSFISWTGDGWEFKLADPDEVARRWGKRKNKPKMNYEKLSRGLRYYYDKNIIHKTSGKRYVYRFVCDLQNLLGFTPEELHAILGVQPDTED
Summary of the method: as §1

[13] = molecular target: T9, SPDEF (Homo sapiens, UniProt O95238 1-335); conditions: protein: recombinant; tags: N-terminal GST; dsDNA, one strand shown
T9 sequence: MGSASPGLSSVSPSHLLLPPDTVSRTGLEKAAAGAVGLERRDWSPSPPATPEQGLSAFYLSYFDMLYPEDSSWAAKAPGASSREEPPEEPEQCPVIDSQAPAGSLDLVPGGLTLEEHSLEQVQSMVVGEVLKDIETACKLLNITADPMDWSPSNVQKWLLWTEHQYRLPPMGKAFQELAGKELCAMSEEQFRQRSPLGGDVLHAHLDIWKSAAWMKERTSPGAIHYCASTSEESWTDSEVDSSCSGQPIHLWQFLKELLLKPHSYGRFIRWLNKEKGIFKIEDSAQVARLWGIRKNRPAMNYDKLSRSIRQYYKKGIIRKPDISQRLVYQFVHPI
Summary of the method: as §1

[14] = molecular target: T10, ETV7 (Homo sapiens, UniProt Q9Y603 1-341); conditions: protein: recombinant; tags: N-terminal GST; dsDNA, one strand shown
T10 sequence: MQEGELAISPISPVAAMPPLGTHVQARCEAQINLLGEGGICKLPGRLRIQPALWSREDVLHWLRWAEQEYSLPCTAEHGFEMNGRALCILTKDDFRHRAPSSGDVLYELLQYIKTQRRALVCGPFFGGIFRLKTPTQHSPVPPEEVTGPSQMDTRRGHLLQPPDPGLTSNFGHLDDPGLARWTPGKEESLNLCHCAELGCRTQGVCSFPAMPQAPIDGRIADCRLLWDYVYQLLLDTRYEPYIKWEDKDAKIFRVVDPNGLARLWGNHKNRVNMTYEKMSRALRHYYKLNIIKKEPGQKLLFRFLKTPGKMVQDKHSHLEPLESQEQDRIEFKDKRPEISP
Summary of the method: as §1

[15] = molecular target: T11, ELF5 (Homo sapiens, UniProt Q9UKW6-2 1-255); conditions: protein: recombinant; tags: N-terminal GST; dsDNA, one strand shown
T11 sequence: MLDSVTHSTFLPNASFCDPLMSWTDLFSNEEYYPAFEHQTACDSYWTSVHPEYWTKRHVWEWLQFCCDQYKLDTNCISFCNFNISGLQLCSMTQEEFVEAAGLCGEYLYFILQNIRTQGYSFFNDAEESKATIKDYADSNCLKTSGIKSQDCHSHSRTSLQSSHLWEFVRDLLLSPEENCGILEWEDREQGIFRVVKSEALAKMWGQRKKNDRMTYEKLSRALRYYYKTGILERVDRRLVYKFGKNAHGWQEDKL
Summary of the method: as §1

[16] = molecular target: T12, ETV3 (Homo sapiens, UniProt P41162-2 1-143); conditions: protein: recombinant; tags: N-terminal GST; dsDNA, one strand shown
T12 sequence: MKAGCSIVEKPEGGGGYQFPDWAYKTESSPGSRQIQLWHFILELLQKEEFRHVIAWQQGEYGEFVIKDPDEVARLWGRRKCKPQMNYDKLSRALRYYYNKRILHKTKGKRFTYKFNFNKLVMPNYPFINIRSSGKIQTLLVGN
Summary of the method: as §1

[17] = molecular target: ETV6 (Homo sapiens, UniProt P41212 1-452); conditions: protein: recombinant; tags: N-terminal GST; dsDNA, one strand shown
Summary of the method: as §1

ETV6, sequence (P41212 whole entry): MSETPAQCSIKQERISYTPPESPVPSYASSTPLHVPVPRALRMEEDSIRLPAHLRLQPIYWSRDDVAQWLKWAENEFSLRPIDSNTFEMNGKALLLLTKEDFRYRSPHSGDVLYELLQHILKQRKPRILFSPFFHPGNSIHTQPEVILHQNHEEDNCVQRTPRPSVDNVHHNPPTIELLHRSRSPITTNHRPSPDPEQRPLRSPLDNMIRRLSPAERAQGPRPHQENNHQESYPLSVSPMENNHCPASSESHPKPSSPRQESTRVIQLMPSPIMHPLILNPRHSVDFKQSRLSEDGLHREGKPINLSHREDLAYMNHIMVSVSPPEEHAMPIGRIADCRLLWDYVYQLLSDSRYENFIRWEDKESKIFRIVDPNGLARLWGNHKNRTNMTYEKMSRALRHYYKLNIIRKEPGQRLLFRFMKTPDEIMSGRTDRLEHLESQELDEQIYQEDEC
ELF4, sequence (Q99607 whole entry): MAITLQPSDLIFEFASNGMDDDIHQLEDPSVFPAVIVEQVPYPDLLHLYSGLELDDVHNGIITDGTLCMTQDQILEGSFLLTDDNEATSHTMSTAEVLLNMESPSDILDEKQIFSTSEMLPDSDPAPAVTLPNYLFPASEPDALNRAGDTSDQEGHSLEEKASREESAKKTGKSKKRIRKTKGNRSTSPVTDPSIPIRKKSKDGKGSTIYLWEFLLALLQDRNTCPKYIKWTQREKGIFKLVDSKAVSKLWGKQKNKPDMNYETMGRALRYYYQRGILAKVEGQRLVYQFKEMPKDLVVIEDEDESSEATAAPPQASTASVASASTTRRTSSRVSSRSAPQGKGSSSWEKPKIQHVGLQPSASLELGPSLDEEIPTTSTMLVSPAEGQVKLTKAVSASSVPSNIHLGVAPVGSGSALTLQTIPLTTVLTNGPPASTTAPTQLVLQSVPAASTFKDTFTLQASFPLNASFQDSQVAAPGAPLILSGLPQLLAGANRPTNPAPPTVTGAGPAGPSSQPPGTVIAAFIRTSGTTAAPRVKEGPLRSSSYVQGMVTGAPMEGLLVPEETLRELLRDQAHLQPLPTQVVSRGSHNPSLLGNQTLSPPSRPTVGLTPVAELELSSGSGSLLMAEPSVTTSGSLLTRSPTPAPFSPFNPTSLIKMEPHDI
HSF1, sequence (Q00613 whole entry): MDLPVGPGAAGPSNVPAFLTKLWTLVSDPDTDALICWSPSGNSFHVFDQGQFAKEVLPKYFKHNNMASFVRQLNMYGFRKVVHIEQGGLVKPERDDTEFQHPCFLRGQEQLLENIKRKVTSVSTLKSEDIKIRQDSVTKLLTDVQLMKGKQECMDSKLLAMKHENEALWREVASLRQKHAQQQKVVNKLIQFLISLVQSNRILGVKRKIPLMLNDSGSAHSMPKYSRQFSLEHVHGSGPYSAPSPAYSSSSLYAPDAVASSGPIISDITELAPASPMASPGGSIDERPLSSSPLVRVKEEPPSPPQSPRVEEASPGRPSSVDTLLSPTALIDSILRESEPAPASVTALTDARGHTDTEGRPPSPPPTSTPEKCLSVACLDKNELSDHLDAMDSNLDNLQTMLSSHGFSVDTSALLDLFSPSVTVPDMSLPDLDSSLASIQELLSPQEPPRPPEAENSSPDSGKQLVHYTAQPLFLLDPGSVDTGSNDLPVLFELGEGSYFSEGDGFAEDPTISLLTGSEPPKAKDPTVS
ETV1, sequence (P50549 whole entry): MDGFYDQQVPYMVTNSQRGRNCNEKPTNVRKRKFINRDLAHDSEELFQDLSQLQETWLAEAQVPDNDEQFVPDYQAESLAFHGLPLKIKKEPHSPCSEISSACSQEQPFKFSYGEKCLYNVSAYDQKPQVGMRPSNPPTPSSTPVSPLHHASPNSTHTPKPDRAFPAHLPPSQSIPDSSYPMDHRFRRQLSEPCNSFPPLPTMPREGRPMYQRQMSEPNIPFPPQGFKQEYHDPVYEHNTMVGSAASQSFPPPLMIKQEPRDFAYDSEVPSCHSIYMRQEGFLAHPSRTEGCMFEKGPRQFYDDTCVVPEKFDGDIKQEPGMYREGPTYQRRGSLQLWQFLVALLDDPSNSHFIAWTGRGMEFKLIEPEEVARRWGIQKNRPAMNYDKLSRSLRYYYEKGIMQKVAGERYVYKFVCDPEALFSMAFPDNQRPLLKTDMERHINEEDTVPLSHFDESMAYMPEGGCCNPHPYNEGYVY
ETV5, sequence (P41161 whole entry): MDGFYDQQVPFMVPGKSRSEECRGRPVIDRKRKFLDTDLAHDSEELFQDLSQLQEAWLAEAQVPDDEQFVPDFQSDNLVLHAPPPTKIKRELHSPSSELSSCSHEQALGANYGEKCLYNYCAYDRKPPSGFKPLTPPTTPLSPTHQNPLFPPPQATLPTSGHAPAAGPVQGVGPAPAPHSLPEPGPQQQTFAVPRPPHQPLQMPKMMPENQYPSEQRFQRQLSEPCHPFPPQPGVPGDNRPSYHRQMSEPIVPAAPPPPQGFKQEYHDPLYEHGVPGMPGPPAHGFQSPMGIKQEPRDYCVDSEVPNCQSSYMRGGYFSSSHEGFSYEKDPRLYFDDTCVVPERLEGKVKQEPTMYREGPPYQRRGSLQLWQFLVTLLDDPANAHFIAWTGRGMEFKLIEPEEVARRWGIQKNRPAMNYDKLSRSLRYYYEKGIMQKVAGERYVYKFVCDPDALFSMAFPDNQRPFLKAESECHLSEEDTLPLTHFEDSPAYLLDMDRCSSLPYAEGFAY

Sequence | binding signal [1] | binding signal [2] | binding signal [3] | binding signal [4] | binding signal [5] | binding signal [6] | binding signal [7] | binding signal [8] | binding signal [9] | binding signal [10] | binding signal [11] | binding signal [12] | binding signal [13] | binding signal [14] | binding signal [15] | binding signal [16] | binding signal [17]
AAACTG | 1.06 fold enrichment (6-mer frequency, TF over GST control) | 1.09 fold enrichment (6-mer frequency, TF over GST control) | 1.01 fold enrichment (6-mer frequency, TF over GST control) | 1.07 fold enrichment (6-mer frequency, TF over GST control) | 1.1 fold enrichment (6-mer frequency, TF over GST control) | 1.06 fold enrichment (6-mer frequency, TF over GST control) | 1.09 fold enrichment (6-mer frequency, TF over GST control) | 1.01 fold enrichment (6-mer frequency, TF over GST control) | 1.13 fold enrichment (6-mer frequency, TF over GST control) | 1.03 fold enrichment (6-mer frequency, TF over GST control) | 1.08 fold enrichment (6-mer frequency, TF over GST control) | 1.08 fold enrichment (6-mer frequency, TF over GST control) | 1.02 fold enrichment (6-mer frequency, TF over GST control) | 1.13 fold enrichment (6-mer frequency, TF over GST control) | 1.1 fold enrichment (6-mer frequency, TF over GST control) | 1.07 fold enrichment (6-mer frequency, TF over GST control) | 1.12 fold enrichment (6-mer frequency, TF over GST control)
TGGTAC | 1.07 fold enrichment (6-mer frequency, TF over GST control) | 1.2 fold enrichment (6-mer frequency, TF over GST control) | 1.04 fold enrichment (6-mer frequency, TF over GST control) | 1.14 fold enrichment (6-mer frequency, TF over GST control) | 1.08 fold enrichment (6-mer frequency, TF over GST control) | 1.11 fold enrichment (6-mer frequency, TF over GST control) | 1.15 fold enrichment (6-mer frequency, TF over GST control) | 1.07 fold enrichment (6-mer frequency, TF over GST control) | 1.19 fold enrichment (6-mer frequency, TF over GST control) | 1.11 fold enrichment (6-mer frequency, TF over GST control) | 1.21 fold enrichment (6-mer frequency, TF over GST control) | 1.19 fold enrichment (6-mer frequency, TF over GST control) | 1.11 fold enrichment (6-mer frequency, TF over GST control) | 1.14 fold enrichment (6-mer frequency, TF over GST control) | 1.14 fold enrichment (6-mer frequency, TF over GST control) | 1.14 fold enrichment (6-mer frequency, TF over GST control) | 1.14 fold enrichment (6-mer frequency, TF over GST control)
